Test results taken from PubChem BioAssay (NCATS).
Records with an inconclusive call do not appear. Activity calls are given as the source filed them. Unless noted, calls follow the shape of the dose curve; as a rule, active = well fitted curve in the direction sought with a large enough effect; inconclusive = small, poorly fitted or top-dose-only effect, or another doubt; inactive = no such curve, though single readings can be large; an effect the other way counts as inactive or inconclusive.

Key:
[1] = AP1 Signaling Pathway (AID 357; active = well fitted curve in either direction with a large enough effect, not every such curve was filed as active;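 also: ME-180 reporter cells stimulated with EGF at its EC50 level; % is scaled to controls: 0 for no effect and ±100 for the full control effect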)
Method in brief: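 A ratiometric CCF4 readout (405 nm excitation; 460 and 530 nm emission) quantified AP-1-driven beta-lactamase in ME-180 cells after 5 h with compound and EC50 EGF; AC50 values were derived for activators and inhibitors.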

[2] = target: Cytochrome P450 1A2 (Homo sapiens) (UniProt P05177); test: p450-cyp1a2 (AID 410; calls by dose curve;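 also: -100% = full effect of reference inhibitor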)
Sequence of Cytochrome P450 1A2 (Homo sapiens) (P05177 whole entry, looked up): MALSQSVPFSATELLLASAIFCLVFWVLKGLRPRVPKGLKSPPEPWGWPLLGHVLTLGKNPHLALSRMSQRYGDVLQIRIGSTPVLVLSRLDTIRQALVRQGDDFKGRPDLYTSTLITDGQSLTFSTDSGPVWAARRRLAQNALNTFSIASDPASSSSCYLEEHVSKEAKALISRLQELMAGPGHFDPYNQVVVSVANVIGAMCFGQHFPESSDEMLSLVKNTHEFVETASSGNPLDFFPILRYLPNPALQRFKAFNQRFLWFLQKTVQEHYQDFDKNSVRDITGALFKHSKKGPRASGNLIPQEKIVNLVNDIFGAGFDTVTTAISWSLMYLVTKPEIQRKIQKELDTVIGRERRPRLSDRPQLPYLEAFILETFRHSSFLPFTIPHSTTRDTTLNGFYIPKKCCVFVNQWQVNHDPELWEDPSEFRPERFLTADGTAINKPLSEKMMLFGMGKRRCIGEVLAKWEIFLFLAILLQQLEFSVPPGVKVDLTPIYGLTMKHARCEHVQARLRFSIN
Method in brief: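 20nM CYP1A2 with 100uM Luciferin-ME (at Km) in 100mM KPO4; compound preincubated 10 min, NADPH regeneration added, 60 min at room temperature. Luciferin quantified by luminescence after detection reagent; normalized to 57 uM furafylline.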

[3] = target: Glucocorticoid receptor (Homo sapiens) (UniProt P04150); test: GR-GFP Redistribution (AID 450;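 active = compounds whose dose series gives a full or clear partial fitted curve of increased nuclear translocation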; also: potency is read from the fitted curve at half-maximal effect); conditions: U2OS GR-GFP nuclear translocation, laser cytometry, 2 h
Sequence of Glucocorticoid receptor (Homo sapiens) (P04150 whole entry, looked up, the tested form may be a part): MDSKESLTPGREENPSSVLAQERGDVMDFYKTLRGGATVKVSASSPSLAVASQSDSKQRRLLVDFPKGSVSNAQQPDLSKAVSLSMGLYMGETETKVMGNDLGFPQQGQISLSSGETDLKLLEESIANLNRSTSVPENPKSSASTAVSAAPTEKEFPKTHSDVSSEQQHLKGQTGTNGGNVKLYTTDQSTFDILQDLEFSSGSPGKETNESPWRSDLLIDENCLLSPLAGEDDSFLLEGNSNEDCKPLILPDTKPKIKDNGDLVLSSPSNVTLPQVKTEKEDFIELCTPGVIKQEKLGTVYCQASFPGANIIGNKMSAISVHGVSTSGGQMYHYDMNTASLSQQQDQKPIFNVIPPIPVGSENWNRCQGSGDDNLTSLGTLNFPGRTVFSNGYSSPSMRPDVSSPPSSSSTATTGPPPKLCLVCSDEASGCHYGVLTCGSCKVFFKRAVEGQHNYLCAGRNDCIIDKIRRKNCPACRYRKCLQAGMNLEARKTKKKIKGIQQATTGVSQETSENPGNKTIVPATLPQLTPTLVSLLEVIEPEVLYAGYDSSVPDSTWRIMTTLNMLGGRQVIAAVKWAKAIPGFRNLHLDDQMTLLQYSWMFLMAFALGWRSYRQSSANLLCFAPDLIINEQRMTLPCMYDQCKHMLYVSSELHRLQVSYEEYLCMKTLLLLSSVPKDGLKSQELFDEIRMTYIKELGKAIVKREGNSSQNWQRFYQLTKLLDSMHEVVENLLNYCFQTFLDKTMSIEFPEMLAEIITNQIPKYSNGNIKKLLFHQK

[4] = target: Glucocorticoid receptor (Homo sapiens) (UniProt P04150); test: GR-EFC Redistribution (AID 451; calls by dose curve; also: potency is read from the fitted curve at half-maximal effect); conditions: CHO-K1 GR-EFC translocation, beta-gal luminescence, 2 h
Method in brief: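 CHO-K1 cells expressing nuclear EA and GR-ED fragments of b-gal; compounds titrated up to 46 uM final, 2 h at 37 C. GR nuclear translocation read as complemented b-gal luminescence after 1 h RT detection.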

[5] = target: Mitogen-activated protein kinase 10 (Mus musculus) (UniProt Q61831); test: JNK3 AlphaScreen Assay (AID 530; active = well fitted curve in either direction with a large enough effect, not every such curve was filed as active;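 also: kinase came from lysate of stimulated human HepG2 cells; signal reports phosphorylation of biotinylated GST-cJun 1-79 at Ser73 with 10 µM ATP; series mostly up to about 57 µM; % is scaled to controls: 0 for no effect and ±100 for the full control effect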)
Method in brief: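 Pre-activated (IL-1β/TNFα) JNK3 in HepG2 lysates phosphorylates biotin-GST-cJun(1-79), 10 uM ATP; anti-phospho-cJun(Ser73) AlphaScreen read at room temperature, pH 7.6 Tris buffer. Compounds pre-incubated 15 min as titrations.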

[6] = target: 3',5'-cyclic-AMP phosphodiesterase 4B (Homo sapiens) (UniProt Q07343); test: qHTS Assay for Inhibitors of PDE-IV (AID 607; active = well fitted activation curve with a large enough effect in the main read-out, with a control signal flat, not every such curve was filed as active; also: % of control where 0% means no effect)
Sequence of 3',5'-cyclic-AMP phosphodiesterase 4B (Homo sapiens) (Q07343 whole entry, looked up): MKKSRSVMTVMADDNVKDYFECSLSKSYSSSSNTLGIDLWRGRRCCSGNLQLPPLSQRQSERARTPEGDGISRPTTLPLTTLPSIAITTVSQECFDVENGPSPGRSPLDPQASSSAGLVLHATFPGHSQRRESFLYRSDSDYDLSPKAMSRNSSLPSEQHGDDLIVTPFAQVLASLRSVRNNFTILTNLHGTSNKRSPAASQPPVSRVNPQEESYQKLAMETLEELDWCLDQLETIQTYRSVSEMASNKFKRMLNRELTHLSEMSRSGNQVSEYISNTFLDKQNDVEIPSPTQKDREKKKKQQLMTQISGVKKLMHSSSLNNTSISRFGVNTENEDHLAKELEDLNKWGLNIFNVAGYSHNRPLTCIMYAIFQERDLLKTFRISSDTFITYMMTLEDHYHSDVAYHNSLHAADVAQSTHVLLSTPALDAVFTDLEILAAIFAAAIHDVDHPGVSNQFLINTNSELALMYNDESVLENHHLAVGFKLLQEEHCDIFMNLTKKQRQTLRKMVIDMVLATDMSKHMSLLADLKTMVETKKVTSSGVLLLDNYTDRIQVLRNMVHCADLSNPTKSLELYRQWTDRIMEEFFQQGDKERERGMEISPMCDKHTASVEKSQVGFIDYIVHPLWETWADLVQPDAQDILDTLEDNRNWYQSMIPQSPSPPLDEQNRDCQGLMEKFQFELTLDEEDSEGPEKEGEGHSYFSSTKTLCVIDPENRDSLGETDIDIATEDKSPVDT
Method in brief: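 The readout is membrane depolarisation from a cAMP-sensing CNG channel, detected with a potential dye at ex 535/em 590. Cells were HEK293-derived (endogenous PDE-IV) at 1000 cells/well, titrated up to 22.9 uM final.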

[7] = target: Cytochrome P450 2C9 (Homo sapiens) (UniProt P11712); test: qHTS Assay for Inhibitors and Substrates of Cytochrome P450 2C9 (AID 883); also: potency is read from the fitted curve at half-maximal effect; nearly all actives have a fitted effect of over 60% in size
Sequence of Cytochrome P450 2C9 (Homo sapiens) (P11712 whole entry, looked up): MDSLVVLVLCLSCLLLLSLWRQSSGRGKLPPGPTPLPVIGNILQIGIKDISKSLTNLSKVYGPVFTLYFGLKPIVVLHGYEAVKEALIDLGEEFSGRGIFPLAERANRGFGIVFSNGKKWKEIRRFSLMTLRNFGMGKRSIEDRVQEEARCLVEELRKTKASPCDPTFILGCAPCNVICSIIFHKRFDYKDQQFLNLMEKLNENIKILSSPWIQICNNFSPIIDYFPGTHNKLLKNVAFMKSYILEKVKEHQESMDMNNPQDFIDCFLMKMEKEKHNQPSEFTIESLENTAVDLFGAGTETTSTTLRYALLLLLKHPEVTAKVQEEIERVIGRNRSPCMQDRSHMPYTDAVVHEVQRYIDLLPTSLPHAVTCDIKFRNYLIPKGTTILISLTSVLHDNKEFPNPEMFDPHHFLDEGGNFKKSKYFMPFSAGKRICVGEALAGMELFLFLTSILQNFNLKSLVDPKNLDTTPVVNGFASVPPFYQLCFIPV
Method in brief: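 10nM CYP2C9 + 100uM Luciferin-H (=KM), 25mM KPO4; cpd 10 min 37C; NADPH regen, 60 min 37C; stop/detect with P450 Glo-Buffer 20 min; luminescence. Norm. to 57uM sulphaphenazole as full inhibition.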

[8] = target: Rap guanine nucleotide exchange factor 3 (Homo sapiens) (UniProt O95398); test: Confirmatory qHTS for antagonist of cAMP-regulated guanine nucleotide exchange factor 3 (EPAC1) (AID 1645880); also: potency is read from the fitted curve at half-maximal effect; nearly all actives have a fitted effect of over 55% in size
Sequence of Rap guanine nucleotide exchange factor 3 (Homo sapiens) (O95398 whole entry, looked up): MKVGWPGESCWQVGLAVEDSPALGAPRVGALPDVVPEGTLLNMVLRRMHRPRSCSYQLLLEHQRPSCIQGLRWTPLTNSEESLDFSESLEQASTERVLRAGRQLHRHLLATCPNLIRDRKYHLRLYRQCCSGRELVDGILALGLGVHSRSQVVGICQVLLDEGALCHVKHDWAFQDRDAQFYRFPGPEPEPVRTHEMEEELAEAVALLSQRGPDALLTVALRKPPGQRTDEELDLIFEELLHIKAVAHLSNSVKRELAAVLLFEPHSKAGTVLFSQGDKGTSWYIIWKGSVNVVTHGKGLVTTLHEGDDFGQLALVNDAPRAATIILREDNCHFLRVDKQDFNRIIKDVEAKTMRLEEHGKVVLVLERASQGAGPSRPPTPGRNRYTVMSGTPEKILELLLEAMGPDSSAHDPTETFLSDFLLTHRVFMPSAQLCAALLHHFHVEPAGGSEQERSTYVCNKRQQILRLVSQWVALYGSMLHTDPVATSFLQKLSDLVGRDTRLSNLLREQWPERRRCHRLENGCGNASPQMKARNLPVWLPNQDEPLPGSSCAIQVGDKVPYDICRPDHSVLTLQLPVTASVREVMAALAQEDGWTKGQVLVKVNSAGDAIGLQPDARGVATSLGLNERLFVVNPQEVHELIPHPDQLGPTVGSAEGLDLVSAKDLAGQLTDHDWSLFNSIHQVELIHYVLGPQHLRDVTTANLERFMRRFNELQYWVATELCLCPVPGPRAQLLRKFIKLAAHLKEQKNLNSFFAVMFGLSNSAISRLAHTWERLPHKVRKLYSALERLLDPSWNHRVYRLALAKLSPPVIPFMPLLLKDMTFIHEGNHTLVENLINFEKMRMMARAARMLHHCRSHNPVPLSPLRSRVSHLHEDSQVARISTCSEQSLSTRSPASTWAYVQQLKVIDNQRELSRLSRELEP
Method in brief: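 Nucleotide exchange uses 100 nM EPAC1, 250 nM RAP1B-BODIPY-GDP and 50 uM GDP, with compounds in a concentration-titration series. After 5 min at room temperature, fluorescence (480 nm ex/540 nm em) is read every 5 min for 30 min. Data are normalized to control ATA and DMSO.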

[9] = target: Rap guanine nucleotide exchange factor 3 (Homo sapiens) (UniProt O95398); test: Confirmatory qHTS for agonist of cAMP-regulated guanine nucleotide exchange factor 3 (EPAC1) (AID 1645881);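 also: EPAC1 catalysed release of BODIPY-GDP from Rap1B seen as fluorescence loss; 100% = effect of cAMP agonist control; nearly all actives have a fitted effect of over 75% in size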
[10] = target: Rap guanine nucleotide exchange factor 4 (Homo sapiens) (UniProt Q8WZA2); test: Confirmatory qHTS for agonist of cAMP-regulated guanine nucleotide exchange factor 4 (EPAC2) (AID 1645884);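 also: nucleotide exchange releases bodipy-GDP from Rap1 and this lowers its fluorescence; % is scaled to controls: 0 for no effect and ±100 for the full control effect; nearly all actives have a fitted effect of over 65% in size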
Sequence of Rap guanine nucleotide exchange factor 4 (Homo sapiens) (Q8WZA2 whole entry, looked up): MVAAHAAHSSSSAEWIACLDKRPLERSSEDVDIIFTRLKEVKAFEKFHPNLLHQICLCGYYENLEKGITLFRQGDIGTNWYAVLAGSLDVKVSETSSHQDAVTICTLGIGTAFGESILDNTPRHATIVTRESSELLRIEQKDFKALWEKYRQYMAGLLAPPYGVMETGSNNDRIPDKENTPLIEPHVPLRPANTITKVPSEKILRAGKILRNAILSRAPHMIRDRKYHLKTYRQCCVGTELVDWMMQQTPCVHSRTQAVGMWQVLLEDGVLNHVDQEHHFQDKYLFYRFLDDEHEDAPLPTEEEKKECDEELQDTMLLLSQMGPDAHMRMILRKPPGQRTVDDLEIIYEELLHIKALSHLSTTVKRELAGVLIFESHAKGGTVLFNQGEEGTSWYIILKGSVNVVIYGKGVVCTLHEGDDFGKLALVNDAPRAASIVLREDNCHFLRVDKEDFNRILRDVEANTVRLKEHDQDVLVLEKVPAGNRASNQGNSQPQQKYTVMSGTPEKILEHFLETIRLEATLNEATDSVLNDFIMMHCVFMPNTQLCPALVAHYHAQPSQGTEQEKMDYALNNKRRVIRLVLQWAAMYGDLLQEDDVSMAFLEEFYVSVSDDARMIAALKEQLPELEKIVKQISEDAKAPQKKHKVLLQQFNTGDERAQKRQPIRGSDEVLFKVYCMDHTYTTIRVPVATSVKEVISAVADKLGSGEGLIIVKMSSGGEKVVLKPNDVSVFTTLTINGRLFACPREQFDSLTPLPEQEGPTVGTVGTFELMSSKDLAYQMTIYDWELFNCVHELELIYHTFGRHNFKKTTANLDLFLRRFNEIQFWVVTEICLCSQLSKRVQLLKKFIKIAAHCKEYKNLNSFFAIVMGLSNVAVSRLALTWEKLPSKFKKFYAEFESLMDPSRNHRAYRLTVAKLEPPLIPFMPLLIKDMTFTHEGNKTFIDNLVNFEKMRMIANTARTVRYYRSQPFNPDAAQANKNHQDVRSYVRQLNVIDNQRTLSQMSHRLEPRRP

[11] = target: Rap guanine nucleotide exchange factor 4 (Homo sapiens) (UniProt Q8WZA2); test: Confirmatory qHTS for antagonist of cAMP-regulated guanine nucleotide exchange factor 4 (EPAC2) (AID 1645885); also: % is scaled to controls: 0 for no effect and ±100 for the full control effect; nearly all actives have a fitted effect of over 25% in size
[12] = target: Rap guanine nucleotide exchange factor 3 (Homo sapiens) (UniProt O95398); test: Counterscreen qHTS for agonist of cAMP-regulated guanine nucleotide exchange factor 3 (EPAC1) (AID 1645889); also: % of control where 0% means no effect; nearly all actives have a fitted effect of over 40% in size
Method in brief: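 Rap1B–BODIPY-GDP (250 nM) with 50 uM GDP; compounds pin-transferred to 9.74 nM–152 uM final (activator) or from 7.32 nM upwards (inhibitor). Fluorescence Ex/Em 480/540 nm read at 5 and 30 min, then after adding cAMP or buffer, at room temperature.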

CC(C)c1ccc(C(c2c(O)c3ccccc3oc2=O)c2c(O)c3ccccc3oc2=O)cc1
active: Potency [7] 3.16 µM | Potency [8] 15.1 µM
inactive: outcome [1] | activity change, negative = inhibition [2] -18.8% [at 2.29 µM] | Potency [3] > 46 µM | Potency [4] > 9.22 µM | activity change, negative = inhibition [5] -6.98% [at 11.4 µM] | Potency [6] | Potency [9] | Potency [10] | Potency [11] | Potency [12]
